Read-out in experiment [1]: Interleukin-6 (IL6), IL6 (gene 3569)
The experiment is described as follows: BSK_CASM3C_IL6: BioMAP Diversity Plus: CASM3C Assay for Interleukin-6 (IL6) Biomarker Activity for (AID 2283040). The settings on record: primary human coronary artery smooth muscle cells; actives raise or lower the signal.

Read-out in experiment [2]: Tissue plasminogen activator (tPA), PLAT (gene 5327)
The experiment is described as follows: BSK_BE3C_tPA: BioMAP Diversity Plus: BE3C Assay for Tissue plasminogen activator (tPA) Biomarker Activity (AID 2283041).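 As to outcome: tPA level quantified by ELISA one day after compound addition.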 The settings on record: primary human bronchial epithelial cells; actives raise or lower the signal. The method in brief:
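tPA measured by ELISA 24 h after dosing human primary bronchial epithelial cells (BE3C system). Changes in either direction were fitted against DMSO. Parallel cultures were stained with SRB to flag overt cytotoxicity.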

Read-out in experiment [3]: Interleukin-8 (IL8), CXCL8 (gene 3576)
The experiment is described as follows: BSK_CASM3C_IL8: BioMAP Diversity Plus: CASM3C Assay for Interleukin-8 (IL8) Biomarker Activity (AID 2283042).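 Also: IL-8 protein level quantified by ELISA.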 The settings on record: primary human coronary artery smooth muscle cells; actives raise or lower the signal.

Read-out in experiment [4]: Human Leukocyte Antigen - DR isotype (HLADR), HLA-DRA (gene 3122)
The experiment is described as follows: BSK_CASM3C_HLADR: BioMAP Diversity Plus: CASM3C Assay for Human Leukocyte Antigen - DR isotype (HLADR) Biomarker Activity (AID 2283043).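 Also: cell-surface HLA-DR protein level quantified by ELISA.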 The settings on record: primary human coronary artery smooth muscle cells; actives raise or lower the signal.

Read-out in experiment [5]: Macrophage colony-stimulating factor (MCSF), CSF1 (gene 1435)
The experiment can be described thus: BSK_CASM3C_MCSF: BioMAP Diversity Plus: CASM3C Assay for Macrophage colony-stimulating factor (MCSF) Biomarker Activity (AID 2283044).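 Also: M-CSF protein amount quantified by ELISA after 24 h exposure.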 The settings on record: primary human coronary artery smooth muscle cells; actives raise or lower the signal.

Read-out in experiment [6]: Low-density lipoprotein receptor (LDLR), LDLR (gene 3949)
The experiment can be described thus: BSK_CASM3C_LDLR: BioMAP Diversity Plus: CASM3C Assay for Low-density lipoprotein receptor (LDLR) Biomarker Activity (AID 2283045).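 Also: LDLR protein level on the cell surface quantified by ELISA.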 The settings on record: primary human coronary artery smooth muscle cells; actives raise or lower the signal.

Read-out in experiment [7]: Monocyte Chemoattractant Protein-1 (MCP1), CCL2 (gene 6347)
The experiment is described as follows: BSK_CASM3C_MCP1: BioMAP Diversity Plus: CASM3C Assay for Monocyte Chemoattractant Protein-1 (MCP1) Biomarker Activity (AID 2283046).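 Also: MCP-1 level quantified by ELISA 24 h after dosing.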 The following applies: primary human coronary artery smooth muscle cells; actives raise or lower the signal.

Experiment [8] in a line: BSK_CASM3C_Proliferation: Cell Proliferation Assessment in the BioMAP Diversity Plus: CASM3C Assay (AID 2283047).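 Also: sulforhodamine B total protein stain as relative cell number at 560 nm; sub-confluent cells exposed 48 h before staining; fitted both ways against DMSO so gain or loss of cell number.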 The following applies: primary human coronary artery smooth muscle cells.
Read-out in experiment [9]: Monokine induced gamma interferon (MIG), CXCL9 (gene 4283)
The experiment is described as follows: BSK_CASM3C_MIG: BioMAP Diversity Plus: CASM3C Assay for Monokine induced gamma interferon (MIG) Biomarker Activity (AID 2283048).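 Also: MIG protein level measured by ELISA.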 The settings on record: primary human coronary artery smooth muscle cells; actives raise or lower the signal.

Read-out in experiment [10]: serum amyloid A (SAA), SAA1 (gene 6288)
The experiment can be described thus: BSK_CASM3C_SAA: BioMAP Diversity Plus: CASM3C Assay for serum amyloid A (SAA) Biomarker Activity (AID 2283049).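 Also: SAA protein level quantified by ELISA.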 The following applies: primary human coronary artery smooth muscle cells; actives raise or lower the signal.

Experiment [11] is described as follows: BSK_CASM3C_SRB: Viability Assessment in the BioMAP Diversity Plus: CASM3C Assay (AID 2283050).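 Also: total protein by SRB staining as cytotoxicity measure in parallel cultures; cells exposed to compound for 24 h.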 The following applies: primary human coronary artery smooth muscle cells.
Read-out in experiment [12]: Thrombomodulin, THBD (gene 7056)
The experiment is described as follows: BSK_CASM3C_Thrombomodulin: BioMAP Diversity Plus: CASM3C Assay for Thrombomodulin Biomarker Activity (AID 2283051).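 Also: thrombomodulin protein level measured by ELISA 24 h after dosing.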 The following applies: primary human coronary artery smooth muscle cells; actives raise or lower the signal.

Read-out in experiment [13]: Tissue Factor, F3 (gene 2152)
The experiment can be described thus: BSK_CASM3C_TissueFactor: BioMAP Diversity Plus: CASM3C Assay for Tissue Factor Biomarker Activity (AID 2283052).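 Also: cell surface tissue factor protein level read by ELISA.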 The following applies: primary human coronary artery smooth muscle cells; actives raise or lower the signal.

Read-out in experiment [14]: Interferon-gamma inducible Protein 10 (IP10), CXCL10 (gene 3627)
The experiment can be described thus: BSK_hDFCGF_IP10: BioMAP Diversity Plus: hDFCGF Assay for Interferon-gamma inducible Protein 10 (IP10) Biomarker Activity (AID 2283053). The following applies: primary human foreskin fibroblasts; actives raise or lower the signal. In a few lines: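 ELISA quantification of IP-10 after a 24 h chemical exposure of human dermal foreskin fibroblast primary cultures. Both increases and decreases versus DMSO fitted.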

Read-out in experiment [15]: Urokinase-type plasminogen activator receptor (uPAR), PLAUR (gene 5329)
The experiment is described as follows: BSK_CASM3C_uPAR: BioMAP Diversity Plus: CASM3C Assay for Urokinase-type plasminogen activator receptor (uPAR) Biomarker Activity (AID 2283054).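 Also: cell-surface uPAR protein level quantified by ELISA.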 The settings on record: primary human coronary artery smooth muscle cells; actives raise or lower the signal.

Read-out in experiment [16]: Vascular cell adhesion molecule 1 (VCAM1), VCAM1 (gene 7412)
The experiment is described as follows: BSK_CASM3C_VCAM1: BioMAP Diversity Plus: CASM3C Assay for Vascular cell adhesion molecule 1 (VCAM1) Biomarker Activity (AID 2283055).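 Also: VCAM-1 protein level quantified by ELISA on the cells.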 The following applies: primary human coronary artery smooth muscle cells; actives raise or lower the signal.

Read-out in experiment [17]: Collagen III, COL3A1 (gene 1281)
The experiment can be described thus: BSK_hDFCGF_CollagenIII: BioMAP Diversity Plus: hDFCGF Assay for Collagen III Biomarker Activity (AID 2283056). The following applies: primary human foreskin fibroblasts; actives raise or lower the signal. The method in brief:
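Human foreskin primary fibroblasts were exposed to test chemicals for 24 h, after which collagen III was quantified by ELISA. Activity was fitted bidirectionally against DMSO as negative control and baseline.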

Read-out in experiment [18]: Epidermal growth factor receptor (EGFR), EGFR (gene 1956)
The experiment can be described thus: BSK_hDFCGF_EGFR: BioMAP Diversity Plus: hDFCGF Assay for Epidermal growth factor receptor (EGFR) Biomarker Activity (AID 2283057). The following applies: primary human foreskin fibroblasts; actives raise or lower the signal. In a few lines:
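EGFR levels by ELISA in human dermal fibroblast cultures, 24 h post-treatment, fitted bidirectionally versus DMSO. Parallel wells stained with sulforhodamine B to detect overt cytotoxicity.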

Read-out in experiment [19]: Interleukin-8 (IL8), CXCL8 (gene 3576)
The experiment can be described thus: BSK_hDFCGF_IL8: BioMAP Diversity Plus: hDFCGF Assay for Interleukin-8 (IL8) Biomarker Activity (AID 2283058). The following applies: primary human foreskin fibroblasts; actives raise or lower the signal. The method in brief:
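hDFCGF human dermal fibroblasts; 24 h chemical exposure; IL-8 by ELISA; bidirectional curve fit vs DMSO baseline; gain or loss of signal scored.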

Experiment [20] in a line: BSK_hDFCGF_Proliferation: Cell Proliferation Assessment in the BioMAP Diversity Plus: hDFCGF Assay (AID 2283059).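 Also: curves fitted for both rise and fall of signal versus DMSO baseline.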 The following applies: primary human foreskin fibroblasts. The method in brief:
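Steps: dose primary human dermal fibroblasts (foreskin); […] fix in 10% TCA; stain with 0.1% SRB; read 560 nm; fit gain or loss of signal against DMSO.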

Where “and” joins values, the source holds several entries; their conditions need not be identical. Identical values can stand only once. Some structures have more than one record in an assay (separate samples or runs), and their calls can disagree. Calls of active or inactive are those of the source. The calls were made as follows: active = hit-call score of the fitted dose curve at least 0.9, where 1 is the maximum; inactive = score below 0.9.

For `CCCCC1C(=O)N(c2ccccc2)N(c2ccccc2)C1=O`, the result in experiment [1], in experiment [2], in experiment [3], in [4], in [5] and in experiment [6] was inactive. In addition, the outcome in experiment [7], in [8], in experiment [9], in experiment [10], in [11] and in [12] was inactive. Also, the result in [13], in experiment [14], in [15], in experiment [16], in [17] and in [18] was inactive. Further, the result in [19] and in experiment [20] was inactive.
Turning to `C[N+](C)(C)CCCNS(=O)(=O)C(F)(F)C(F)(F)C(F)(F)C(F)(F)C(F)(F)C(F)(F)C(F)(F)C(F)(F)F`, the result in experiment [1], in experiment [3], in experiment [4], in experiment [5], in experiment [7] and in experiment [8] was inactive. Besides, the outcome in experiment [9], in experiment [10], in experiment [11], in experiment [12], in [13] and in experiment [15] was inactive. Moreover, the result in [16] and in [18] was inactive. For the same molecule, the half-maximal activity concentration (AC50) in experiment [2] is 17.1 µM (active) and 18.5 µM (active); in experiment [5] it was 16.8 µM (active); in [6] it was 19.5 µM (active) and 26.4 µM (active); in [10] it was 7.89 µM (active); in [12] it was 30 µM (active); in experiment [14], 48.5 µM (active) and 48.9 µM (active). The AC50 in experiment [17] was 11.4 µM (active) and 5.3 µM (active); in experiment [19] it was 49.3 µM (active) and 45.2 µM (active); in experiment [20], 1.44 µM (active) and 220 nM (active).
Regarding `CC(CCC(=O)O)(c1ccc(O)cc1)c1ccc(O)cc1`, the outcome in experiment [1], in experiment [2], in experiment [3], in experiment [4], in [5] and in [6] was inactive. Moreover, the result in [7], in experiment [8], in [9], in [10], in experiment [11] and in [12] was inactive. For the same molecule, the result in experiment [13], in experiment [14], in experiment [15], in [16], in experiment [17] and in [18] was inactive. For the same molecule, the result in experiment [19] and in experiment [20] was inactive.
Regarding `c1ccc2sc(SSN3CCOCC3)nc2c1`, the AC50 in experiment [1] was 12 µM (active); in experiment [2], 12.5 µM (active); in [3], 20 µM (active); in experiment [4], 4.62 µM (active); in experiment [5], 6.94 µM (active); in [7] it was 8.56 µM (active). The AC50 was 2.19 µM (active) in experiment [8]; 15.8 µM (active) in experiment [9]; 5.46 µM (active) in [10]; 20 µM (active) in experiment [11]; 10.6 µM (active) in experiment [13]; 6.71 µM (active) in [15]. In addition, the AC50 in [16] is 4.44 µM (active); in [18], 7.7 µM (active); in experiment [20] it was 1.41 µM (active). The outcome in experiment [6], in experiment [12], in experiment [14], in experiment [17] and in experiment [19] was inactive.
Regarding `COC(OC)(C(=O)c1ccccc1)c1ccccc1`, the result in [1], in [2], in experiment [3], in experiment [4], in experiment [5] and in experiment [6] was inactive. Besides, the outcome in experiment [7], in experiment [8], in [9], in experiment [10], in experiment [11] and in experiment [12] was inactive. The outcome in experiment [13], in experiment [14], in [15], in [16], in experiment [17] and in experiment [18] was inactive. Also, the result in experiment [19] and in [20] was inactive.
Consider `O=C1CCCCCCCCCCCN1`, for which the outcome in experiment [1], in experiment [2], in experiment [3], in experiment [4], in [5] and in experiment [6] was inactive. Further, the outcome in experiment [7], in experiment [8], in [9], in experiment [10], in experiment [11] and in experiment [12] was inactive. In addition, the result in [13], in experiment [14], in [15], in [16], in [17] and in experiment [18] was inactive. For the same molecule, the result in experiment [19] and in experiment [20] was inactive.
